Assay outcomes (PubChem)
Compounds with a hit are over-represented: about 19% of the library has one in this group of screens.
IL1B secr inh = qHTS for Inhibitors of Inflammasome Signaling: IL-1-beta AlphaLISA Primary Screen. THP-1 LPS/ATP IL-1B secretion, AlphaLISA, 16 h; active compounds read low. activity change, % at 57.5 µM. 360,000 tested, 4.7% active. AID 743279, 2014; in the data active = activity change below about -50%; inconclusive = mostly about -30% to -49%
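Secreted IL-1B measured by AlphaLISA bead assay after 16 h compound exposure of THP-1 cells; compounds (final up to 57.5 uM) added 1 h before LPS (250 ng/mL) and ATP (1.25 mM) stimulation; lower signal means less secretion.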
HT1080NT lethal = qHTS for induction of synthetic lethality in tumor cells producing 2HG: qHTS for the HT-1080-NT fibrosarcoma cell line. HT-1080-NT fibrosarcoma viability, CellTiter-Glo ATP luminescence, 48 h. Potency, µM (highest dose often 46.1 µM), for inactives: at the highest dose activity, negative = less viability, most hits filed as cytotoxic. 360,000 tested, 1.6% active. AID 686970, 2013;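 note: NT is the 2HG producing partner of a matched IDH1 knockdown line; potency is the fitted concentration of half-maximal effect; 0% = DMSO-treated cells and -100% = media-only wells without cells; nearly all actives have a fitted effect of over 55% in size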
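A 48-hour cytotoxicity screen used HT-1080-NT cells plated 2 hours before compound delivery. ATP-based CellTiter-Glo luminescence measured viability, normalized to DMSO and no-cell controls.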
TDP1 cell CPT = qHTS for Inhibitors of human tyrosyl-DNA phosphodiesterase 1 (TDP1): qHTS in cells in presence of CPT. Potency, µM (titrated, usually from 46.2 µM), without a hit: top-dose activity change, negative = growth inhibition, most hits filed as inhibitors. chicken DT40 Tdp1-/-;hTDP1 cells + 20 nM CPT, ATP luminescence, 48 h. 420,000 tested, 12% active; note: potency is the fitted concentration of half-maximal effect; nearly all actives have a fitted effect of over 55% in size
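Cell growth measured by CellTiter-Glo luminescence after a minimum 48 h, 37 C compound exposure with 20 nM CPT in Tdp1-knockout DT40 cells stably expressing hTDP1, seeded 400/well; qHTS titration format.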
ELG1 repair inh = qHTS screen for small molecules that inhibit ELG1-dependent DNA repair in human embryonic kidney (HEK293T) cells expressing luciferase-tagged ELG1. 330,000 tested, 2.3% active. AID 504467, 2011. Potency, µM (highest dose often 46.1 µM), without a hit: at the highest dose activity change, negative = inhibition, actives largely listed as inhibitors. HEK293T ELG1-luciferase reporter, luminescence, 16 h; DNA damage induced by 5-fluorouridine; note: potency is the fitted concentration of half-maximal effect; nearly all actives have a fitted effect of over 55% in size
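Overnight (16 hr) co-exposure of 2,000 cells/well to 5-fluorouridine and compound at 37 °C preceded detection. Luciferase was quantified via ONE-Glo luminescence; loss of signal denotes inhibition.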
HT1080 IDH1KD tx = qHTS for induction of synthetic lethality in tumor cells producing 2HG: qHTS for the HT-1080-IDH1KD cell line; HT-1080 IDH1 knockdown viability, ATP luminescence, 48 h; Potency, µM (top dose mostly 46.1 µM), for the others: at the highest dose activity, negative = toxicity, actives largely listed as cytotoxic; 360,000 tested, 2% active; AID 686971, 2013;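 note: potency is the fitted concentration of half-maximal effect; 0% = DMSO wells and -100% = cell-free medium wells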
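In this qHTS, HT-1080 cells depleted of IDH1 are exposed for 48 h at 37 °C to compound titrations. Toxicity is scored from CellTiter-Glo luminescence, with DMSO as full viability and medium alone as none.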
DT40 TDP1 no CPT = qHTS for Inhibitors of human tyrosyl-DNA phosphodiesterase 1 (TDP1): qHTS in cells in absence of CPT. DT40 Tdp1-/- hTDP1 cells, no CPT, ATP luminescence, 48 h. Potency, µM (highest dose often 46.2 µM), without a hit: top-dose activity change, negative = growth inhibition, actives largely listed as inhibitors. 420,000 tested, 15% active. AID 686978, 2013; note: potency is the fitted concentration of half-maximal effect; nearly all actives have a fitted effect of over 55% in size
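Cells were dispensed at 400 per well, compounds added by pin tool, plates incubated ≥48 hr at 37 °C, then CellTiter-Glo added for 30 min at room temperature before luminescence reading. Line: DT40 Tdp1-/- complemented with hTDP1; camptothecin omitted.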
* hit, by the source's call; ? = inconclusive; . = not tested or not shown; [ ] = another dose, or the depositor's remark. Unless noted, calls come from the whole dose curve; as a rule, active = well fitted curve in the direction sought with a large enough effect; inconclusive = small, poorly fitted or top-dose-only effect, or another doubt; inactive = no such curve, though single readings can be large; an effect the other way counts as inactive or inconclusive. Unless noted, % is set by controls: 0 for no effect and ±100 for the full control effect.

SMILES	IL1B secr inh	HT1080NT lethal	TDP1 cell CPT	ELG1 repair inh	HT1080 IDH1KD tx	DT40 TDP1 no CPT
C#CCOCCOCCOCCNc1nc(N2CCN(C(=O)[C@H](C(C)C)n3cc(CCO)nn3)CC2)nc(N2CCN(C(=O)[C@H]([C@@H](C)CC)n3cc(CCC(=O)O)nn3)CC2)n1	-6.1	2.3%	-1.5%	.	8.0%	-1.0%
Nc1cc(=O)[nH]c(SCC(=O)NCCC2=CCCCC2)n1	8.3	0.0%	-4.2%	?	-3.9%	-0.3%
CCOc1ccc(NC(=O)c2ccccc2C(=O)c2ccccc2)cc1OCC	-1.5	-1.7%	?	1.3%	-1.7%	?
CCN1C(=O)[C@H]2[C@@H](c3ccc(-c4ccc(F)cc4)cc3)N3CCCC[C@@]3(C(=O)OC)[C@H]2C1=O	-18.4	-15.5%	?	-14.9%	-13.4%	?
COc1ccc(C[C@H]2CN3C(=NC[C@@H]3Cc3ccc(O)cc3)N2C[C@H](C)NC(=O)c2ccc(C)c(Br)c2)cc1	?	-15.2%	4.61µM*	1.7%	-13.9%	20.6µM*
COc1ccc(-c2nc(CC(=O)O)cs2)cc1OC	.	.	.	18.8%	.	.
Cc1cc(C(=O)Nc2c(C)nn(Cc3ccccc3Cl)c2C)no1	41.9	1.0%	-27.0%	-1.3%	-25.6%	-11.9%
Cn1c(=O)cc(SCC(=O)N2CCN(c3ccc(F)cc3)CC2)c2ccc(Cl)cc21	.	.	-10.4%	.	.	-3.0%
CCNc1ncc2ncc(=O)n(C[C@H]3CCCO3)c2n1	.	.	11.6µM*	.	.	20.6µM*
Cc1ccc2[nH]c(O)c(N=Nc3ccccc3[N+](=O)[O-])c2c1	20.6	2.7%	8.2µM*	.	-0.9%	5.8µM*
CCOC(=O)Cc1csc(NC(=O)c2cccc(OC)c2)n1	-0.3	5.0%	-29.4%	7.0%	0.1%	?
Cc1ccc2c(c1)N(C(=O)CCC(=O)NCc1cccnc1)CC(C)O2 (stereo not drawn)	13.1	10.1%	-5.6%	-0.5%	-7.6%	-7.0%
CCCN(CCC)C(=O)c1cc2c(=O)n3cccc(C)c3nc2s1	15.3	-3.0%	?	-8.6%	-3.3%	18.4µM*
CC(C)CCNC(=O)COc1ccc(C(=O)c2ccccc2)cc1	?	?	18.4µM*	?	-20.4%	?
COc1ccc2[nH]c(=O)c(CN(C(=O)NC3CCCCC3)C3CCCCC3)cc2c1	1.8	-7.3%	20.6µM*	1.3%	0.6%	20.6µM*
O=C(Nc1nc2c(s1)COc1ccccc1-2)c1cccs1	15.3	-11.6%	11.6µM*	-16.5%	-0.7%	23.1µM*
CN(C)c1ccc2c(c1)Sc1cc(N(C)C)ccc1N2C(=O)c1ccccc1	-11.4	1.5%	?	-2.2%	-7.3%	20.6µM*
COc1ccc(CNC(=O)Cn2c(SCC(=O)N(C)c3ccccc3)nc3ccccc32)cc1	.	.	?	.	.	18.4µM*
COC(=O)[C@@H](Cc1c[nH]c2ccccc12)NC(=O)c1cc(=O)[nH]c2ccccc12	-98.9*	3.7%	15.3%	?	6.9%	1.2%
O=C1C2C3C=CC(CC3)C2C(=O)N1c1ccccc1 (stereo not drawn)	23.4	5.5%	4.5%	-1.6%	7.4%	?
CCOC(=O)C1=CC[C@@H](c2ccc([N+](=O)[O-])cc2)N(S(=O)(=O)c2ccc(C)cc2)[C@H]1c1ccccc1	41.2	13.0%	?	.	11.9%	?
CCOC(=O)N1CCN(Cc2nc3cc(NC(=O)C(C)C)ccc3n2C(C)C)CC1	.	.	5.17µM*	.	.	2.59µM*
CCCn1c(SCC(O)c2ccccc2)nc2ccccc21 (stereo not drawn)	.	.	-25.9%	.	.	?
COCCNc1nc(-c2cc(F)ccc2C)c2sc(-c3ccccc3)cc2n1	-81.9*	-16.2%	25.9µM*	.	-17.4%	14.6µM*
CCn1c2ccccc2c2nn(C)c(=N)nc21	-26.3	-11.0%	14.6µM*	-18.5%	-5.5%	18.4µM*
SMILES	IL1B secr inh	HT1080NT lethal	TDP1 cell CPT	ELG1 repair inh	HT1080 IDH1KD tx	DT40 TDP1 no CPT
Cc1ccc(NS(=O)(=O)c2ccc(C(=O)N3CCC3)cc2)cc1	40.9	-5.0%	?	-5.3%	-13.9%	?
O=C(CN(C(=O)c1cccc([N+](=O)[O-])c1)C1CCCCC1)Nc1ccc(Cl)c([N+](=O)[O-])c1	-20.7	-21.6%	?	-28.7%	?	16.4µM*
COc1ccc(-c2c(C)c3ccc(O)c(CN4CCCCC4)c3oc2=O)cc1OC	.	.	-5.1%	.	.	-18.4%
O=C(Nc1ccc2c(c1)OCO2)c1cc(C2CCCN(C(=O)CCc3ccccc3)C2)on1 (stereo not drawn)	-3.3	-29.4%	20.6µM*	.	?	?
Cc1cc(Br)ccc1NC(=O)CN(C)C(=O)CSCc1ccccc1	-52.1*	2.1%	-12.5%	0.2%	-20.4%	-21.2%
CN(C(=O)CN1C(=O)S/C(=C\c2ccccc2)C1=O)C1CCS(=O)(=O)C1 (stereo not drawn)	-7.2	-0.5%	15.7%	?	0.0%	-4.1%
Brc1ccc2nc(N3CCN(c4ccccc4)CC3)sc2c1	-73.9*	?	3.2%	?	20.8%	-3.7%
CN(C(=O)CN1C(=O)/C(=C/c2ccccc2F)SC1=S)C1CCS(=O)(=O)C1 (stereo not drawn)	-1.3	-3.5%	18.4µM*	8.2%	10.5%	?
O=C(Nc1ccc(N2CCCC2)cc1)c1cc(Br)ccc1Cl	-23.8	?	3.66µM*	-10.8%	?	4.61µM*
Cc1ccn2c(=O)nc(SCC(=O)N3CCCC3)nc2c1	6.2	1.3%	10.8%	23.0%	7.1%	-7.1%
CC(C)(C)C(=O)CSc1ncnc2c1cnn2Cc1ccccc1	-3.5	-6.8%	-11.0%	?	-12.8%	14.6µM*
COc1ccc(C2NCCc3cc(OC)c(OC)cc32)cc1OC (stereo not drawn)	-3.3	-15.4%	-20.6%	-3.4%	-7.5%	-16.4%
Cn1nc(C(=O)NCCN2Cc3ccccc3OC(c3ccsc3)C2)c2ccccc2c1=O (stereo not drawn)	.	.	-13.4%[9.04 µM]	.	.	-9.3%
O=C(CNC(=O)c1ccc(Br)o1)Nc1ccc(F)c(S(=O)(=O)N2CCOCC2)c1	31.1	0.7%	-15.5%	-9.2%	-11.7%	-15.8%
Cc1cccc(N(CC(=O)NCCc2ccccc2)C(=O)CCC(=O)Nc2ccccn2)c1C	-5.3	-1.9%	-7.3%	-1.4%	-19.3%	?
O=C(Nc1cc(NC(=O)c2ccccc2Cl)ccc1Cl)c1ccccc1	.	.	?	.	.	20.6µM*
